Assay results from PubChem BioAssay AID1159580 (chemical genetic matrix, 2015).
In all, about 5,500 compounds went through this assay and about 2,000 (36%) were called active. Inconclusive results (about 18%) are left out. No stated cut-off is given here; in the data, active means normalized growth mostly below about 0.91 (no sharp cut-off); inconclusive means no clear call, values can overlap the other calls; inactive means mostly above about 0.92. The list shows a part of the results.

Test: chemical genetic growth profiling, strain panel (AID 1159580);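 further: tested at 20 µM; growth read once vehicle control cultures reached saturation at 30 °C; 1 = growth at the plate median or of vehicle wells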
Settings: growth OD

Measured: normalized growth

CCOC(=O)C1=C[C@]2(CC)CCCN3CCc4c(n1c1ccccc41)[C@@H]32
active: S. cerevisiae deletion strains, locus YNL307C, strain MCK1, stronger effect = lower value 0.879 | S. cerevisiae deletion strains, locus YOR184W, strain ser1, stronger effect = lower value 0.859
inactive: S. cerevisiae deletion strains, locus YKL009W, strain mrt4, stronger effect = lower value 0.964 | S. cerevisiae deletion strains, locus YKL068W, stronger effect = lower value 0.988 | S. cerevisiae deletion strains, locus YKL085W, strain MDH1 (second series), stronger effect = lower value 0.992 | S. cerevisiae deletion strains, locus YKL085W, strain MDH1, stronger effect = lower value 0.992 | S. cerevisiae deletion strains, locus YKL160W, strain elf1, stronger effect = lower value 1.03 | S. cerevisiae deletion strains, locus YKL190W, strain CNB1, stronger effect = lower value 0.982 | S. cerevisiae deletion strains, locus YKR001C, strain vps1, stronger effect = lower value 0.933 | S. cerevisiae deletion strains, locus YKR026C, strain gcn3, stronger effect = lower value 1.01 | S. cerevisiae deletion strains, locus YKR091W, strain srl3, stronger effect = lower value 1.01 | S. cerevisiae deletion strains, locus YLL001W, strain dnm1, stronger effect = lower value 1.03 | S. cerevisiae deletion strains, locus YLL026W, stronger effect = lower value 1.02 | S. cerevisiae deletion strains, locus YLL041C, strain sdh2, stronger effect = lower value 1.02 | S. cerevisiae deletion strains, locus YLR027C, strain aat2, stronger effect = lower value 1.02 | S. cerevisiae deletion strains, locus YLR039C, strain RIC1, stronger effect = lower value 0.924 | S. cerevisiae deletion strains, locus YLR058C, strain SHM2, stronger effect = lower value 0.963 | S. cerevisiae deletion strains, locus YLR102C, strain apc9, stronger effect = lower value 0.969 | S. cerevisiae deletion strains, locus YLR113W, strain HOG1, stronger effect = lower value 1.01 | S. cerevisiae deletion strains, locus YLR221C, strain rsa3, stronger effect = lower value 1.02 | S. cerevisiae deletion strains, locus YLR258W, strain gsy2, stronger effect = lower value 1.02 | S. cerevisiae deletion strains, locus YLR262C, strain YPT6 (second series), stronger effect = lower value 0.996 | S. cerevisiae deletion strains, locus YLR262C, strain YPT6, stronger effect = lower value 0.852 | S. cerevisiae deletion strains, locus YLR268W, strain sec22, stronger effect = lower value 0.923 | S. cerevisiae deletion strains, locus YLR320W, strain mms22, stronger effect = lower value 0.986 | S. cerevisiae deletion strains, locus YLR330W, strain CHS5, stronger effect = lower value 0.992 | S. cerevisiae deletion strains, locus YLR342W, strain FKS1 (second series), stronger effect = lower value 0.928 | S. cerevisiae deletion strains, locus YLR342W, strain FKS1, stronger effect = lower value 1.01 | S. cerevisiae deletion strains, locus YLR357W, strain rsc2, stronger effect = lower value 1.07 | S. cerevisiae deletion strains, locus YLR370C, strain arc18, stronger effect = lower value 1.02 | S. cerevisiae deletion strains, locus YLR371W, strain rom2, stronger effect = lower value 0.985 | S. cerevisiae deletion strains, locus YLR384C, strain iki3, stronger effect = lower value 1.04 | S. cerevisiae deletion strains, locus YLR418C, strain cdc73, stronger effect = lower value 0.915 | S. cerevisiae deletion strains, locus YML016C, strain PPZ1, stronger effect = lower value 0.985 | S. cerevisiae deletion strains, locus YML032C, strain rad52, stronger effect = lower value 0.95 | S. cerevisiae deletion strains, locus YML120C, strain ndi1, stronger effect = lower value 1.01 | S. cerevisiae deletion strains, locus YML124C, strain tub3, stronger effect = lower value 0.979 | S. cerevisiae deletion strains, locus YMR058W, strain fet3, stronger effect = lower value 1.02 | S. cerevisiae deletion strains, locus YMR078C, strain ctf18, stronger effect = lower value 0.977 | S. cerevisiae deletion strains, locus YMR125W, strain sto1, stronger effect = lower value 1.02 | S. cerevisiae deletion strains, locus YMR129W, stronger effect = lower value 1.02 | S. cerevisiae deletion strains, locus YMR205C, strain PFK2, stronger effect = lower value 0.995 | S. cerevisiae deletion strains, locus YMR223W, strain ubp8, stronger effect = lower value 0.961 | S. cerevisiae deletion strains, locus YMR231W, strain pep5, stronger effect = lower value 1.02 | S. cerevisiae deletion strains, locus YMR263W, strain SAP30, stronger effect = lower value 0.987 | S. cerevisiae deletion strains, locus YMR307W, strain GAS1, stronger effect = lower value 1.01 | S. cerevisiae deletion strains, locus YNL067W, strain RPL9B, stronger effect = lower value 0.949 | S. cerevisiae deletion strains, locus YNL071W, strain lat1, stronger effect = lower value 1.01 | S. cerevisiae deletion strains, locus YNL128W, strain TEP1, stronger effect = lower value 0.988 | S. cerevisiae deletion strains, locus YNL183C, strain NPR1, stronger effect = lower value 0.947 | S. cerevisiae deletion strains, locus YNL209W, strain ssb2, stronger effect = lower value 1.05 | S. cerevisiae deletion strains, locus YNL233W, strain BNI4, stronger effect = lower value 0.931 | S. cerevisiae deletion strains, locus YNL248C, strain rpa49, stronger effect = lower value 1.05 | S. cerevisiae deletion strains, locus YNL250W, strain rad50, stronger effect = lower value 0.978 | S. cerevisiae deletion strains, locus YNL271C, strain bni1, stronger effect = lower value 0.981 | S. cerevisiae deletion strains, locus YNL298W, strain CLA4, stronger effect = lower value 0.98 | S. cerevisiae deletion strains, locus YNL322C, strain KRE1 (second series), stronger effect = lower value 1.02 | S. cerevisiae deletion strains, locus YNL322C, strain KRE1, stronger effect = lower value 0.986 | S. cerevisiae deletion strains, locus YNR049C, strain mso1, stronger effect = lower value 1.02 | S. cerevisiae deletion strains, locus YNR052C, strain pop2, stronger effect = lower value 0.979 | S. cerevisiae deletion strains, locus YOL006C, strain TOP1, stronger effect = lower value 0.803 | S. cerevisiae deletion strains, locus YOL012C, strain htz1 0.935 | S. cerevisiae deletion strains, locus YOL147C, strain pex11, stronger effect = lower value 0.984 | S. cerevisiae deletion strains, locus YOR001W, strain rrp6, stronger effect = lower value 1.02 | S. cerevisiae deletion strains, locus YOR061W, strain CKA2, stronger effect = lower value 0.964 | S. cerevisiae deletion strains, locus YOR069W, strain VPS5, stronger effect = lower value 0.986 | S. cerevisiae deletion strains, locus YOR070C, strain gyp1, stronger effect = lower value 1.01 | S. cerevisiae deletion strains, locus YOR080W, strain dia2, stronger effect = lower value 1.03 | S. cerevisiae deletion strains, locus YOR083W, strain WHI5, stronger effect = lower value 1.01 | S. cerevisiae deletion strains, locus YOR106W, strain vam3, stronger effect = lower value 1.04 | S. cerevisiae deletion strains, locus YOR136W, strain idh2, stronger effect = lower value 0.978 | S. cerevisiae deletion strains, locus YOR144C, strain elg1, stronger effect = lower value 0.994 | S. cerevisiae deletion strains, locus YOR231W, strain MKK1, stronger effect = lower value 1.02 | S. cerevisiae deletion strains, locus YOR265W, strain rbl2, stronger effect = lower value 1.02 | S. cerevisiae deletion strains, locus YOR270C, strain vph1, stronger effect = lower value 0.957 | S. cerevisiae deletion strains, locus YOR290C, strain snf2, stronger effect = lower value 1.01 | S. cerevisiae deletion strains, locus YOR316C, strain cot1, stronger effect = lower value 0.974 | S. cerevisiae deletion strains, locus YPL051W, strain arl3, stronger effect = lower value 1.01 | S. cerevisiae deletion strains, locus YPL055C, strain LGE1, stronger effect = lower value 0.887 | S. cerevisiae deletion strains, locus YPL078C, strain atp4, stronger effect = lower value 1.01 | S. cerevisiae deletion strains, locus YPL106C, strain sse1, stronger effect = lower value 1.03 | S. cerevisiae deletion strains, locus YPL240C, strain hsp82, stronger effect = lower value 1.04 | S. cerevisiae deletion strains, locus YPL256C, strain CLN2, stronger effect = lower value 0.999 | S. cerevisiae deletion strains, locus YPR119W, strain clb2, stronger effect = lower value 0.986 | S. cerevisiae deletion strains, locus YPR141C, strain kar3, stronger effect = lower value 0.986 | S. cerevisiae deletion strains, locus YPR163C, strain tif3, stronger effect = lower value 0.936 | S. cerevisiae deletion strains, locus YPR167C, strain met16, stronger effect = lower value 0.989 | S. cerevisiae deletion strains, strain wtn01, stronger effect = lower value 0.993 | S. cerevisiae strains, strain wild type, stronger effect = lower value 0.974
